Records with an inconclusive call do not appear. Calls of active or inactive are those of the source. The call rests on the fitted dose curve; in most records, active means well fitted inhibition curve with a large enough effect in the repeat runs; inconclusive means weak or mixed curves, or effect the other way; inactive means no such curve, though single readings can be large or run the other way.
On the % scale 0 is the no-effect control and ±100 the full control effect.

In this assay the target is Nuclear receptor ROR-gamma (Homo sapiens) (UniProt P51449). Kind of assay: qHTS assay to identify small molecule antagonists of the retinoid-related orphan receptor gamma (ROR-gamma) signaling pathway (AID 1159521;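 further: CHO cells with doxycycline inducible ROR-gamma driving an RORE luciferase reporter; top concentration of the series differs between compounds; nearly all actives have a fitted effect of over 50% in size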). The settings on record: Tet-on RORgamma CHO cells, RORE-luciferase, 16 h; series mostly up to 92.4 µM; activity change, negative = inhibition: at the top concentration. The procedure, abridged: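 Decreased RORE-driven luciferase luminescence indicates antagonism. Tet-on RORγ CHO cells received compound, then 1 uM final doxycycline 2 h later; signal read after 16 h incubation.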
Background: In qHTS, concentration-response curves come from the screen itself.
In the case of `O=C1Nc2ccc([N+](=O)[O-])cc2C1=O`, the “activity change, negative = inhibition” value was 25.3% (inactive). For `O=C1CCN(c2ccccc2)N1`, the “activity change, negative = inhibition” value was 13.7% (inactive).

With `C[C@@H](N)C(=O)O`, the “activity change, negative = inhibition” value was -9.11% [at 42.5 µM] (inactive). As to `CCc1cc(Cl)c(OC)c(C(=O)NC[C@@H]2CCCN2CC)c1O`, the “activity change, negative = inhibition” value is -1.67% [at 42.5 µM] (inactive).

Turning to `CC1(O)CSC(C)(O)CS1` (stereo not given), the “activity change, negative = inhibition” value was 62.3% (inactive). For `Cc1cc2nc(N)sc2cc1C`, the “activity change, negative = inhibition” value was 122% (inactive). `Cc1nc(N)nc(N)c1-c1ccc(Cl)c(Cl)c1`: the “activity change, negative = inhibition” value is -3.58% [at 42.5 µM] (inactive). In the case of `Cc1c(-c2ccccc2)oc2c(C(=O)OCCN3CCCCC3)cccc2c1=O`, the “activity change, negative = inhibition” value is -1.46% [at 42.5 µM] (inactive).

On to `COc1ccc(Nc2ccc(OC)cc2)cc1`, for which the “activity change, negative = inhibition” value was 72.2% (inactive). In the case of `CCCCCCCOC(=O)CCC` it was 6.7% (inactive). Turning to `CCCCCCCCCCCCCCCCOP(=O)([O-])OCC[N+](C)(C)C`, the “activity change, negative = inhibition” value is 1.79% [at 42.5 µM] (inactive). Take `CCCCCCOc1ccc(N)cc1`: the “activity change, negative = inhibition” value is 78.5% (inactive). For `CC(C)c1ccccc1`, the “activity change, negative = inhibition” value was 10.1% (inactive). In the case of `Cc1nc(-c2ccccn2)ncc1C(=O)Nn1cc(C)c2cc(F)ccc21`, the “activity change, negative = inhibition” value is -10.6% (inactive).

As to `CN1CCN(C2=Nc3cc(F)ccc3Cc3ccccc32)CC1`, the “activity change, negative = inhibition” value is -7.85% [at 42.5 µM] (inactive). Turning to `Cc1cccc(C)c1NC(=O)CN1CCCCCC1`, the “activity change, negative = inhibition” value was 32% [at 42.5 µM] (inactive). For the compound `O=C(CC(=O)C(F)(F)F)c1ccccc1`, the “activity change, negative = inhibition” value is 4.35% (inactive). For the compound `O=Cc1ccc(O)c(O)c1O`, the “activity change, negative = inhibition” value was -0.42% [at 42.5 µM] (inactive). In the case of `CC(C)C[C@H](NC(=O)OCC1c2ccccc2-c2ccccc21)C(=O)O` it was 15% (inactive); in that of `CCCCNc1ccc(C(=O)OCCN(CC)CC)cc1`, -11.1% [at 42.5 µM] (inactive); in that of `CCCCCCCCCC#N`, 1.34% (inactive). `CN1CCC[C@@H]1Cc1c[nH]c2ccc(CCS(=O)(=O)c3ccccc3)cc12`: the “activity change, negative = inhibition” value is -15.5% [at 42.5 µM] (inactive). Take `Cc1ccc(C(C)C)cc1O`: the “activity change, negative = inhibition” value is 11.9% (inactive). As to `CC(=O)Oc1cc(C(C)C)c(OCCN(C)C)cc1C`, the “activity change, negative = inhibition” value was 34.5% [at 42.5 µM] (inactive).

Turning to `CCCCCCCCc1ccc(S(=O)(=O)O)cc1`, the “activity change, negative = inhibition” value is -2.4% (inactive).
